Records with an inconclusive call do not appear. Calls of active or inactive are those of the source. The call rests on the fitted dose curve; in most records, active means well fitted inhibition curve with a large enough effect; inconclusive means small, poorly fitted or top-dose-only effect, or effect the other way; inactive means flat fitted curve, though single readings scatter.
Target: Ubiquitin carboxyl-terminal hydrolase 2 (Homo sapiens) (UniProt O75604)
Test: Confirmation Assay for Inhibitors of Ubiquitin-specific Protease USP2a Using CHOP2 as the Reporter; further: nearly all actives have a fitted effect of over 55% in size
Conditions: USP2 core, Ub-CHOP2 coupled reporter fluorescence; series mostly up to 38.3 µM
Method in brief: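 Ub-CHOP2 cleavage coupled to reporter activation was read by fluorescence after 60 min at RT, with 25 nM final Ub-CHOP2 and substrate. Enzyme (10 nM final USP2 core) first sat 30 min with compound; data were normalized to NEM and fitted to concentration-response curves.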
Potency means the concentration at half of the fitted maximal effect.

Sequence of Ubiquitin carboxyl-terminal hydrolase 2 (Homo sapiens) (O75604 whole entry, looked up): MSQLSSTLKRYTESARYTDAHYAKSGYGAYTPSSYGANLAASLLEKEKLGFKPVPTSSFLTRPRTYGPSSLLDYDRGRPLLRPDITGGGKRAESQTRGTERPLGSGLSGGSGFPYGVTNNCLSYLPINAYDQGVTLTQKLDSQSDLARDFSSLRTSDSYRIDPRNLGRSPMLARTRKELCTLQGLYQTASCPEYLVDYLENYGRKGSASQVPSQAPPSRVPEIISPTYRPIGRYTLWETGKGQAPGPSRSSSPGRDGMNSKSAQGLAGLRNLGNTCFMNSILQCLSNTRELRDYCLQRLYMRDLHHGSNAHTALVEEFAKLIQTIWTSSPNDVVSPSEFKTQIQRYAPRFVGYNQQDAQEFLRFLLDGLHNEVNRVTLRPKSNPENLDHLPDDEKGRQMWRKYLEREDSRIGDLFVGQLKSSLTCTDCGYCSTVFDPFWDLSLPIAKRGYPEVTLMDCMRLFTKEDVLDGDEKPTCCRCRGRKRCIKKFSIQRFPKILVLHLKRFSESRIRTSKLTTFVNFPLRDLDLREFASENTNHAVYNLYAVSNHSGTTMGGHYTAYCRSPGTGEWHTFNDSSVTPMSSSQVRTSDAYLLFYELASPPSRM

Potency, inactive:
COC(=O)[C@@]12CCCCN1[C@H](c1ccc(-c3ccc(Cl)c(Cl)c3)cc1)[C@H]1C(=O)N(C)C(=O)[C@H]12, COCCN1Cc2cccc(C(=O)N3CCN(c4cc(C)ccc4C)CC3)c2C1=O, Cc1c(NC(=O)C2CCCN2S(=O)(=O)c2ccc(Cl)cc2)c(=O)n(-c2ccccc2)n1C (configuration not stated), Nc1ccc2nc(-c3ccc(N)c(Cl)c3)[nH]c2c1, O=C(CNC(=O)c1ccco1)Nc1ccc(S(=O)(=O)N2CCCC2)cc1, COc1ccccc1C(=O)N1CCN=C1SC, Cc1cccc(NC(=O)NCc2ccc3c(c2)cc(C)n3C)c1, Cc1c(NC(=O)C2CCCN(S(=O)(=O)c3cnc[nH]3)C2)c(=O)n(-c2ccccc2)n1C (configuration not stated), Cc1ccc(/C=C/S(=O)(=O)N2CCC(C(=O)O)CC2)cc1, CCCCCCCC/C=C\CCCCCCCC(=O)NCCc1ccc(O)c(O)c1, COc1ccc(NC(=O)CSc2ncccc2C(=O)OC(C)C)cc1OC, COC(=O)N/N=C\c1cc(Br)ccc1OCc1ccccc1, CCC1SC2=NC(C)=C(C(=O)OCCOC)C(c3ccc(C(=O)OC)cc3)N2C1=O (configuration not stated), CCn1c2ccccc2c2nc3ccccc3nc21, CCOc1ccccc1C(=O)Nc1nnc(C(C)C)s1, O=C(NC1CCCCC1)C(c1ccco1)N(C(=O)c1csnn1)c1cccc(F)c1 (configuration not stated)

Potency, active:
O=C(O)c1cc(N2N=C(C(F)(F)F)/C(=C/C=C/c3ccco3)C2=O)ccc1Cl 5.85 µM
